From PubChem BioAssay
PAFAH2 inh = PAFAH2 enzyme inhibitors, primary screen, biochemical, fluorescence polarization, human. Platelet-activating factor acetylhydrolase 2, cytoplasmic (Homo sapiens), Q99487. recombinant PAFAH2, FP-rhodamine activity probe. inhibition, % at 3.39 µM. actives 0.99% (n = 340,000). AID 492956, 2010;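 active = inhibition above the mean over all tested compounds plus 3 SD, cut at about 30% in these data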;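 also: inhibitors block probe labeling of enzyme so polarization drops; 0% = enzyme with DMSO and 100% = wells lacking PAFAH2 protein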
PAFAH1B2 inh = PAFAH1B2 enzyme inhibitors, primary screen, biochemical, fluorescence polarization, human; inhibition, % at 3.39 µM; actives 1.2% (n = 340,000); recombinant PAFAH1B2, FP-rhodamine activity probe; Platelet-activating factor acetylhydrolase IB subunit alpha2 (Homo sapiens), P68402; AID 492953, 2010;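 active = inhibition above the mean of all tested compounds plus 3 SD, cut at about 24% in these data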;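 also: 0% = enzyme with DMSO and 100% = wells lacking PAFAH1B2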
Target sequence (P68402 whole entry, looked up): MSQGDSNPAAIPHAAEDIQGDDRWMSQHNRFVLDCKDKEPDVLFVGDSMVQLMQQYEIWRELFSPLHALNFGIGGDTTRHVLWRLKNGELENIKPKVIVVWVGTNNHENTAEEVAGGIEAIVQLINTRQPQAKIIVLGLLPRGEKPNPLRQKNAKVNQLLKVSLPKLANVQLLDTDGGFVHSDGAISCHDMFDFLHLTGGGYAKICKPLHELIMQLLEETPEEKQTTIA
pPAFAH inh = pPAFAH enzyme inhibitors, primary screen, biochemical, fluorescence polarization, human. actives 1.5% (n = 330,000). inhibition, % at 3.39 µM. Platelet-activating factor acetylhydrolase (Homo sapiens), Q13093. AID 463082, 2010. recombinant pPAFAH, FP-rhodamine probe fluorescence polarization;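 active = inhibition above the mean inhibition across the screen plus 3 SD, cut at about 25% in these data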;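 also: inhibitors block binding of the rhodamine activity-based probe so polarization drops; 0% = enzyme with DMSO and 100% = wells lacking pPAFAH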
PAFAH1B3 inh = PAFAH1B3 enzyme inhibitors, primary screen, biochemical, fluorescence polarization, human. Platelet-activating factor acetylhydrolase IB subunit alpha1 (Homo sapiens), Q15102. recombinant PAFAH1B3, FP-rhodamine probe. inhibition, % at 3.39 µM. actives 0.28% (n = 340,000). AID 492972, 2010;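 active = inhibition above the screen-wide average of all tested compounds plus 3 SD, cut at about 25% in these data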;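 also: 0% = enzyme with DMSO only and 100% = wells lacking PAFAH1B3 protein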
Target sequence (Q15102 whole entry, looked up): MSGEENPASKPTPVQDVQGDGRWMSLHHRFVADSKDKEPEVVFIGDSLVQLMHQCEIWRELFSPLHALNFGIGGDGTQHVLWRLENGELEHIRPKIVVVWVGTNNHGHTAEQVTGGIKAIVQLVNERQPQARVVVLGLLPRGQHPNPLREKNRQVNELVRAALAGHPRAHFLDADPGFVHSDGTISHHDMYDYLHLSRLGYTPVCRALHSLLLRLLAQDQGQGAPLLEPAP
DAGLB inh = DAGLB lipase inhibitors, primary screen, biochemical, fluorescence, HTS; actives 0.059% (n = 340,000); inhibition, % at 5.17 µM; HEK293T DAGLB membrane lysate, EnzChek fluorogenic substrate; in the data active = inhibition above about 34%;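 also: 0% = enzyme with vehicle and 100% = wells lacking enzyme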
HTRA1 inh = HTRA1 serine protease inhibitors, primary screen, biochemical, fluorescence polarization, HTS. inhibition, % at 5.96 µM. Q92743. recombinant HTRA1, FP-rhodamine activity-based probe. actives 0.5% (n = 340,000); in the data active = inhibition above about 36%;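 also: 0% = enzyme with DMSO and 100% = wells lacking enzyme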
PAFAH2 FP conf = PAFAH2 enzyme inhibitors, confirmation, biochemical, fluorescence polarization, human. shares compounds with PAFAH2 inh. recombinant PAFAH2, FP-rhodamine activity probe. inhibition, % at 3.39 µM. actives 65% (n = 2,300). AID 493030, 2011;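 active = mean inhibition over three repeats above a set limit taken from the earlier primary screen, cut at about 30% in these data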;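 also: inhibitor blocks binding of rhodamine activity probe so polarization falls; 0% = enzyme with DMSO and 100% = wells lacking PAFAH2 protein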
* = called active by the depositor; x = no result given. Most compounds without a hit are left out; they make up all but 2.8% or so of the library.

SMILES	PAFAH2 inh	PAFAH1B2 inh	pPAFAH inh	PAFAH1B3 inh	DAGLB inh	HTRA1 inh	PAFAH2 FP conf
CCCCCCCc1nc2nc(C)c(Br)c(=O)n2[nH]1	38*	13	20	10	3	-1	35*
COc1ccc(C(C)(C)C)cc1NC(=O)CCCN1C(=O)CN(C)C1=O	0	5	x	2	-4	5	x
CC(NC(=O)COC(=O)/C=C/c1cccc(C(F)(F)F)c1)c1ccccc1 (stereo not given)	16	-2	3	5	-6	4	x
Cc1ccc(/C=c2\sc3nc(-c4ccccc4Br)nn3c2=O)o1	13	7	24	-2	1	9	x
Cc1ccc(SCCc2cc[n+](CC(=O)c3ccccc3)cc2)cc1	8	6	3	6	0	15	x
N#Cc1cccc(S(=O)(=O)NCc2nnc3ccccn23)c1	0	6	-1	3	3	-1	x
CC(C)CN(C(=O)CSc1nc2ccccc2c(=O)n1C)C1CCS(=O)(=O)C1 (stereo not given)	10	3	-2	7	2	3	x
O=C(COC(=O)c1cccs1)NCCC1=CCCCC1	55*	2	8	4	0	-3	41*
CCN(CC)C(=O)CSc1nc2c(sc(=S)n2-c2ccccc2)c(=O)n1-c1ccccc1OC	37*	0	x	3	0	-14	25
O=C(COC(=O)C1CC2CCCC(C1)C2=O)Nc1ccc(Cl)cn1 (stereo not given)	47*	5	7	1	1	2	25
Cc1cc(=O)oc2c3c(cc(OCC(=O)NCC(=O)N[C@H](C(=O)O)C(C)C)c12)OC(C)(C)CC3	14	3	13	11	-4	11	x
O=S(=O)(c1ccc(NC(=S)N2CCCCC2CO)cc1)N1CCOCC1 (stereo not given)	x	x	x	x	0	4	x
O=C(COC(=O)c1cc(S(=O)(=O)N2CCOCC2)ccc1O)Nc1ccc2c(c1)OCO2	42*	3	3	3	0	-5	32*
CC1CCCC(C)N1/N=C/c1ccc(N(C)C)cc1 (stereo not given)	38*	2	-1	5	0	5	4
CCN1CCN(C(c2cccs2)C(C)NC(=S)Nc2cccc(C)c2C)CC1 (stereo not given)	7	7	6	2	-1	4	x
C=CCN1C(=NC(=O)COc2ccc(Cl)cc2)SC2CS(=O)(=O)CC21 (stereo not given)	3	21	8	7	0	-1	x
COc1ccc(C(=O)c2ccsc2N)cc1	30*	11	16	9	-6	18	0
CCn1c2ccccc2c2cc(NC(=O)c3cc(C)on3)ccc21	0	0	11	6	-3	-15	x
O=C(CN1C(=O)NC(CCc2ccccc2)C1=O)N1CCCCCC1 (stereo not given)	-8	7	3	2	-1	10	x
O=C(COC(=O)c1ccc(O)cc1O)NC1CCCCCC1	46*	5	10	3	-3	-6	31*
C=CCn1c(C)cc(C(=O)COC(=O)c2ccc(N)c([N+](=O)[O-])c2)c1C	81*	3	6	-1	-1	-24	80*
CCOc1cccc(C2C(C#N)=C(N)Oc3cc(C)[nH]c(=O)c32)c1OCC (stereo not given)	-2	6	9	0	2	3	x
O=C(COC(=O)c1ccc(O)cc1)Nc1cccc(S(=O)(=O)NC2=NCCCCC2)c1	39*	3	5	2	-2	4	43*
Fc1ccc(C2Nc3cccc4cccc(c34)N2)cc1	-4	1	-1	18	-5	12	x
O=c1c2c(nc3nc(COc4ccccc4)[nH]n13)CCC2	61*	3	5	-1	0	8	56*
SMILES	PAFAH2 inh	PAFAH1B2 inh	pPAFAH inh	PAFAH1B3 inh	DAGLB inh	HTRA1 inh	PAFAH2 FP conf
O=S(=O)(Nc1nccs1)c1ccc(NS(=O)(=O)c2c(F)cc(F)c(Cl)c2F)cc1	12	8	13	10	5	1	x
Cc1nc(NC(=O)COC(=O)C2CC2C)c(Cl)cc1Cl (stereo not given)	34*	2	19	8	0	1	26
COc1ccc(N2CCN(CC(=O)Nc3c(C)cccc3C)CC2)cc1	x	x	x	x	-1	11	x
COc1ccc(/C=C2/SC(c3ccc(C)cc3)=NC2=O)cc1OC	38*	3	4	3	-16	-13	26
CS(=O)(=O)c1cccc(S(=O)(=O)N2CCCCCC2)c1	145*	6	0	4	-1	0	2
CC(C)N(Cc1nc(-c2ccc(Cl)cc2)no1)Cc1nccn1C	0	5	4	5	-2	-7	x
CCOc1ccc(S(=O)(=O)/N=C(/Nc2ccc(S(N)(=O)=O)cc2)c2ccccc2)cc1	44*	7	4	9	-4	0	23
O=C(COC(=O)/C=C/c1ccc(F)cc1)NCC1CCCO1 (stereo not given)	38*	1	2	15	-3	5	26
Cc1ccccc1NC(=O)Cc1nc(COC(=O)c2nccnc2N)cs1	x	x	x	x	-2	9	x
NC(=O)Nc1ccc(C(=O)OCC(=O)Nc2ccc([N+](=O)[O-])cc2C(F)(F)F)cc1	66*	2	-6	-5	2	-26	66*
COc1ccc(-c2nc(CSCC(=O)NC3CCCC3)c(C)o2)cc1OC	3	-2	1	-1	1	-1	x
Cc1ccc(S(=O)(=O)NNC(=O)CCCCC(=O)NNS(=O)(=O)c2ccc(C)cc2)cc1	11	24	0	5	-3	-3	x
Cc1ccc(-c2c3c(nc4sc(C(N)=O)c(N)c24)CCCC3)o1	4	-3	20	5	3	5	x
C[C@@H]1CCCCO[C@@H](CN(C)C(=O)CCCN(C)C)[C@@H](C)CN([C@H](C)CO)C(=O)c2cc(NC(=O)CCC(F)(F)F)ccc2O1	x	x	x	x	3	-2	x
